# Only some compounds are listed: those with a hit (about 0.4% of all), similar ones and a draw of the others.
# GLA inh pH 4.5 = qHTS Assay for Inhibitors of Human alpha-Galactosidase at pH 4.5. 230,000 tested, under 10 active. activity change, negative = inhibition, % at 105 µM. Alpha-galactosidase A (Homo sapiens), P06280. purified enzyme, 4-MU-alpha-Gal fluorescence, pH 4.5
# Target sequence (P06280 whole entry, looked up): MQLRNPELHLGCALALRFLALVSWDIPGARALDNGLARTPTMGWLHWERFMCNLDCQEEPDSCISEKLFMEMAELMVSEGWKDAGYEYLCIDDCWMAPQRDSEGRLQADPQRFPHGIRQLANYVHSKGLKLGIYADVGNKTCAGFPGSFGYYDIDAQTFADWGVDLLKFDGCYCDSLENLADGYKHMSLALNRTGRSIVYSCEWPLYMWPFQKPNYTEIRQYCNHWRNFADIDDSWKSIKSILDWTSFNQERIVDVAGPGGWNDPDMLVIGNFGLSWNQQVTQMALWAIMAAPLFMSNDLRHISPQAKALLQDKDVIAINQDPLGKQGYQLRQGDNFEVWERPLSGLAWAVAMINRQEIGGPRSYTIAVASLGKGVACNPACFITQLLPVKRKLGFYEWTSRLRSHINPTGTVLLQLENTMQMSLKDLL
# GAA glycogen mod = qHTS Assay for Inhibitors and Activators of Human alpha-Glucosidase Cleavage of Glycogen. Lysosomal alpha-glucosidase (Homo sapiens), P10253. Potency, µM (highest dose often 76.4 µM), usual class: inhibitors. recombinant GAA, glycogen substrate, Amplex Red glucose oxidase fluorescence. hit rate 0.38% among 300,000. AID 2100, 2009;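 further: the screen sought inhibitors and activators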
#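 qHTS, 1536-well; enzyme 4 nM final; cpd up to 77 uM; substrate bovine liver glycogen 30 ug; 50 mM citrate/phosphate pH 5.0, 0.01% Tween-20; 37 C, 40 min; Amplex Red detection 45 min RT; Hill fit → AC50.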
# GAA inh = qHTS Assay for Inhibitors of Human alpha-Glucosidase as a Potential Chaperone Treatment of Pompe Disease; purified human GAA, 4-MU-alpha-glucoside fluorescence; Potency, µM (titrated, usually from 76.9 µM), usual class: inhibitors; hit rate 0.005% among 200,000
#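 Enzyme (4 nM final) mixed with compound (up to 77 uM), then 4-MU-alpha-D-pyranoside (400 uM final) added; 20 min at room temperature, pH 5.0. Reaction stopped at pH 10, fluorescence read, AC50 derived by Hill fit.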
# GLA spleen mod = qHTS Assay for Inhibitors and Activators of Human alpha-Galactosidase From Spleen Homogenate. Alpha-galactosidase A (Homo sapiens), P06280. human spleen homogenate, 4MU-alpha-Gal fluorescence, 40 min. Potency, µM (top dose mostly 80 µM), actives largely listed as inhibitors. hit rate 0.008% among 240,000
#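 Fluorogenic readout (Ex 365/Em 440 nm) of 4-methylumbelliferone released from 1 mM 4-MU-alpha-galactoside by spleen homogenate, 40 min at 37C, pH 5.0. Data normalized to no-enzyme and enzyme controls; Hill-equation AC50 from compound titrations.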
# GAA spleen mod = qHTS Assay for Inhibitors and Activators of Human alpha-Glucosidase From Spleen Homogenate. Lysosomal alpha-glucosidase (Homo sapiens), P10253. human spleen homogenate, 4-MU-alpha-glucoside fluorescence. Potency, µM (top dose mostly 79.9 µM), most hits filed as inhibitors. hit rate 0.006% among 240,000. AID 2112, 2009
#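 Human spleen homogenate (1 ug) with 4-methylumbelliferyl-alpha-D-glucopyranoside (1 mM final) in 50 mM citrate/phosphate pH 5.0, 0.01% Tween-20; 40 min at 37 C. Stopped at pH 10; 4-MU fluorescence Ex 365/Em 440 nm; AC50 by Hill fit.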
# Hits are given with their value; i = inactive; ? = inconclusive; nt = no result given; ! = not confirmed by another sample; [ ] = dose if it differs, or a comment. The call rests on the fitted dose curve; in most records, active means well fitted curve in the direction sought with a large enough effect; inconclusive means small, poorly fitted or top-dose-only effect, or another doubt; inactive means no such curve, though single readings can be large; an effect the other way counts as inactive or inconclusive.
SMILES,GLA inh pH 4.5,GAA glycogen mod,GAA inh,GLA spleen mod,GAA spleen mod
O=C(COc1cccc(C(F)(F)F)c1)N1CCN(c2ccc(O)cc2)CC1,?,2µM,i,i,i
COC(=O)CC1=NN(c2ccc(OC)cc2)C(=O)C1,i,28µM,?,i,i
CCCc1cc2c(=O)c(-c3cscn3)c(C(=O)OCC)oc2cc1O,i,i,i,i,i
S=C(NCCNC(=S)Nc1ccccc1)Nc1ccccc1,nt,i,nt,nt,nt
O=C(CCSc1ccc(Cl)cc1)N1CCN(c2ccc(O)cc2)CC1,i,18µM,nt,i,i
O=c1c(O)cc(C2Oc3cc(O)cc(O)c3CC2O)cc2c(C3Oc4cc(O)cc(O)c4CC3O)cc(O)c(O)c12 (stereo not given),i,nt,nt,i,i
O=C(N/N=C/c1ccncc1)c1cccc(N/N=C/c2ccncc2)c1,i,i,i,i,i
O=c1cc2c(=O)oc3cc(O)c(O)oc3c2c(O)c1O,i,8.9µM,i,i,i
O=C1c2ccccc2C(=O)N1Cc1cc(Cl)c(O)c([N+](=O)[O-])c1,nt,i,nt,nt,nt
c1ccc(-c2nc3cnccn3c2Nc2ccc3c(c2)OCCO3)cc1,i,?,i,i,i
Clc1cccc(-c2nc3ccccn3c2Nc2ccc3c(c2)OCCO3)c1,nt,4µM,nt,nt,nt
Clc1ccc(Nc2c(-c3cccs3)nc3ccc(Cl)cn23)cc1,nt,i,nt,nt,nt
CCOc1ccc(Nc2nc(Cc3nnc(SCC(=O)O)o3)cs2)cc1,i,14µM,i,i,i
COc1cccc(-c2nnc3n2N=C(c2c(OC)cccc2OC)CS3)c1,nt,nt,nt,i,i
Cc1ccc(/C=N/Nc2cccc(C(=O)O)c2)s1,i,i,i,i,i
C=CCOc1cccc(/C=C2\C(=O)N(Cc3ccc(C)cc3)C(C)=C2C(=O)OC)c1,i,i,i,i,i
O=C(O)c1cccc(N/N=C/c2cccc3ccccc23)c1,nt,32µM,nt,nt,nt
Nc1ccccc1Nc1cc(-c2ccccc2)[nH]n1,i,7.9µM,i,i,i
Cc1cccc(Nc2cc(C)c3c(O)cccc3n2)c1C,i,10µM,i,i,i
Cc1cccc(NC(=S)N(C)C)c1C,i,i,i[15.4 µM],i,i
N[C@H](CSSC[C@@H](N)C(=O)O)C(=O)O,nt,nt,nt,i,i
CCOc1cc(/C=C2\C(=O)N(Cc3ccc(C)cc3)C(C)=C2C(=O)OC)ccc1O,i,18µM,i,i,i
O=C(N/N=C/c1ccc(O)cc1)c1cccc(N/N=C/c2ccc(O)cc2)c1,i,25µM,i,i,i
COc1ccc(/C=N/Nc2nonc2N)c(OC)c1,i,35µM,i,i,i
COc1c(O)cc2c(=O)oc3c(OC)c(O)cc4c(=O)oc1c2c34,i,nt,nt,i,i
SMILES,GLA inh pH 4.5,GAA glycogen mod,GAA inh,GLA spleen mod,GAA spleen mod
Oc1ccc(-c2nc3cnccn3c2Nc2ccc3c(c2)OCCO3)cc1,i,16µM,i[15.4 µM],i,i
Cc1ccc2nc(-c3cccc(Cl)c3)c(Nc3ccc4c(c3)OCO4)n2c1,nt,i,nt,nt,nt
COc1cccc(-c2nccc(NCCc3c[nH]c4ccc(OC)cc34)n2)c1,nt,nt,nt,?,i
Oc1ccc(NC(=S)Nc2ccccc2)cc1,i,11µM!,i,i,i
C=C(C)C1CCC(C)C(OC(C)=O)C1 (stereo not given),nt,nt,nt,i,i
CCOC(=O)c1c(C)[nH]c2c1cc(O)c1ccccc12,i,16µM,i,i,i
O=C(COc1cccc(C(F)(F)F)c1)N1CCN(c2ccccc2O)CC1,i,?,i,i,i
CN(C)c1ccc(-c2nc3ccccn3c2Nc2ccc3c(c2)OCCO3)cc1,nt,18µM,nt,nt,nt
O=c1c(O)cccc2cc(O)c(O)c(O)c12,i,14µM,i,i,i
CCOC(=O)C1=C(C)NC(SCc2cc(=O)[nH][nH]2)=C(C#N)C1c1cccs1 (stereo not given),i,31µM,i,i,i
Cc1ccn2c(Nc3ccc4c(c3)OCO4)c(-c3ccc(O)cc3)nc2c1,i,11µM,nt,i,i
COc1ccc(/C=N/Nc2nccnc2Cl)c(OC)c1,i,?,i,i,i
C=CCNC(=S)NNc1nc(Nc2ccccc2)nc(N2CCCCC2)n1,i,16µM,i,i,i
OCCCNC(=S)Nc1ccc(Nc2ccccc2)cc1,i,14µM,i,i,i
O=C(CCOc1ccccc1)N1CCN(c2ccc(O)cc2)CC1,i,6.3µM,nt,i,i
COc1ccc2[nH]cc(CCNc3ccnc(-c4ccccc4C)n3)c2c1,nt,nt,nt,32µM,i
CC1(C)OC(=O)C(=NNc2ccc(O)cc2)C(=O)O1,i,11µM,i,i,i
COc1ccccc1N/N=C/c1c(CO)cnc(C)c1O,i,3.2µM,i,i,i
CCOC(=O)c1[nH]nc(-c2cc(CC)c(O)cc2O)c1-c1cscn1,i,12µM,i,i,i
CCOc1ccc(Cc2nnc(SCC(=O)c3ccc(OC)cc3)o2)cc1,i,i,i,i,i
CN=c1scc(-c2ccc(F)cc2)n1/N=C/c1ccc(O)c(O)c1,i,5.6µM,i,i,i
CC(C)(C)c1ccc(N2C[C@@H](COc3ccc(C(=O)O)cc3)CC2=O)cc1,nt,nt,nt,i,i
Nc1ccc(NC(=S)Nc2ccccc2)cc1,i,i,i,i,i
COc1ccc(NC(=O)NS(=O)(=O)c2ccc(C)cc2)c(OC)c1,i,25µM,i,i,i
O=c1cc(-c2ccccc2)oc2cc(O)c(O)c(O)c12,i,nt,nt,i,i
SMILES,GLA inh pH 4.5,GAA glycogen mod,GAA inh,GLA spleen mod,GAA spleen mod
Oc1ccc(-c2nc3ccccn3c2Nc2ccc3c(c2)OCCO3)cc1,nt,13µM,nt,nt,nt
Nc1cc(CN2C(=O)c3ccccc3C2=O)cc(Cl)c1O,i,7.9µM,i,i,i
CCCCC(C)/C=C(C)/C=C(\C)C(=O)NC1=CC(O)(/C=C/C=C/C=C/C(=O)NC2=C(O)CCC2=O)C2OC2C1=O (stereo not given),nt,nt,nt,i,i
C=CC1=C2C=C(C3CC3)N(Cc3ccccc3)C=C2C(=O)C(C)(OC(=O)c2ccco2)C1=O (stereo not given),i,nt,nt,i[17.5 µM],i[17.4 µM]
Brc1ccc2nc(-c3cccs3)c(NCC3CCCO3)n2c1 (stereo not given),i,6.3µM,i,i,i
CC(=O)c1c(O)cccc1O,nt,nt,nt,i,i
